Reference: PubChem BioAssay (Tox21)
Results filed as inconclusive are left out. Active and inactive are the calls of the source. Unless noted, calls come from the whole dose curve.

How the values were obtained:
[1] = Nuclear factor erythroid 2-related factor 2/antioxidant responsive element (Nrf2/ARE) small molecule agonists: qHTS cell viability counter screen in human keratinocytes (AID 1919968; active = well fitted curve in the direction sought with a large enough effect in the repeat runs; an effect the other way counts as inactive or inconclusive; note: nearly all actives have a fitted effect of over 55% in size)
In short: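 KeratinoSens HaCaT cells, 1,500/well, preincubated 5 h, then exposed to compounds in DMSO for 23 h at 37 C/5% CO2. Viability read as CellTiter-Fluor fluorescence after 1 h, in the same wells as the ARE-luciferase read.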

[2] = Nuclear factor erythroid 2-related factor 2/antioxidant responsive element (Nrf2/ARE) small molecule agonists: luciferase reporter gene qHTS assay in human keratinocytes (AID 1919969); note: nearly all actives have a fitted effect of over 35% in size
[3] = target: KiSS-1 receptor (Homo sapiens) (UniProt Q969F8); test: Human kisspeptin (KISS1R) small molecule agonists, calcium flux assay in KISS1R-HEK293 cells (AID 1920064; active = well fitted curve in the direction sought with a large enough effect in the repeat runs; an effect the other way counts as inactive or inconclusive)
Chain of KiSS-1 receptor (Homo sapiens) (Q969F8 whole entry, looked up): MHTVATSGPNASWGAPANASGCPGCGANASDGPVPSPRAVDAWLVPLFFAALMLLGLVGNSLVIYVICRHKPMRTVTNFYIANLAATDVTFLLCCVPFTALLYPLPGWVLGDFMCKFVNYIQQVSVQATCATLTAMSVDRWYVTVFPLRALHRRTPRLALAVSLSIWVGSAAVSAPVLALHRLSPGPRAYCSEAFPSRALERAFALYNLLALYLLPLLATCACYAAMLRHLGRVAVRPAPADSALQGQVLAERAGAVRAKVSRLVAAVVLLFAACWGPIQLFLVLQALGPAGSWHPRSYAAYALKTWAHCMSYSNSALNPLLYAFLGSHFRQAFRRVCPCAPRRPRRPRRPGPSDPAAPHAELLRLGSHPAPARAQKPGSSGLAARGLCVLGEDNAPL
In short: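 HEK293 cells stably expressing human KISS1R were loaded with calcium dye for 1 h at 37 C, then given compound; fluorescence (Ex/Em 480/540) was read kinetically for 3 min. Fifteen concentrations, triplicate.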

[4] = G protein-coupled receptor (GPCR) small molecule agonists, calcium flux assay: HEK293 wild type cell line counter screen (AID 1920065)
In short: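 Wild-type HEK293 cells plated 18 h, loaded with calcium dye 1 h at 37 C, then compounds added in agonist mode (ATP as positive control). Kinetic fluorescence Ex/Em 480/540 recorded 3 min at 1 sec intervals; 15 concentrations, triplicate.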

[5] = p53 small molecule agonists, cell-based qHTS assay with rat liver microsomes (AID 1963578)
In short: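 Metabolic activation by rat liver microsomes and NADPH, each 0.5 mg/mL final, added right after compounds to p53RE-bla reporter cells (4,000/well, plated 5 h earlier). 16 h at 37 C, then LiveBLAzer substrate for 2 h at room temperature in the dark; fluorescence read-out.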

[6] = p53 small molecule agonists, cell-based qHTS assay with human liver microsomes: qHTS cell viability counter screen (AID 1963579); note: nearly all actives have a fitted effect of over 45% in size
In short: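 Metabolic activation used human liver microsomes and NADPH, both 0.5 mg/mL final, over 16 hours at 37 C on p53RE-bla cells (4,000/well). Cytotoxicity measured by CellTiter-Glo luminescence, 30 min at room temperature.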

[7] = p53 small molecule agonists, cell-based qHTS assay with rat liver microsomes: qHTS cell viability counter screen (AID 1963580); note: nearly all actives have a fitted effect of over 45% in size
In short: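 p53RE-bla HCT-116 cells were exposed 16 h at 37 C to compounds with rat liver microsomes (0.5 mg/mL) and NADPH (0.5 mg/mL). Viability was measured in the same wells as ATP content by CellTiter-Glo luminescence.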

[8] = p53 small molecule agonists, cell-based qHTS assay: qHTS cell viability counter screen (AID 1963581); note: nearly all actives have a fitted effect of over 45% in size
In short: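 p53RE-bla HCT-116 cells, compounds added 5 h after plating and incubated 16 h at 37 C. Cytotoxicity measured in the same wells as intracellular ATP by CellTiter-Glo luminescence after 30 min at room temperature.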

[9] = p53 small molecule agonists, cell-based qHTS assay (AID 1963582; active = well fitted activation curve with a large enough effect in the signal ratio in the repeat runs, not every such curve was filed as active; the % refers to the signal ratio)
In short: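 p53RE-bla reporter cells, compounds added in DMSO after 5 h plating, incubated 16 h at 37 C. Beta-lactamase read via 2 h room-temperature LiveBLAzer B/G FRET substrate, fluorescence intensity.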

[10] = target: 5-hydroxytryptamine receptor 2A (Homo sapiens) (UniProt P28223); test: 5-hydroxytryptamine receptor 2A (HTR2A) small molecule antagonists, cell-based qHTS assay (AID 1963586); note: nearly all actives have a fitted effect of over 45% in size
Chain of 5-hydroxytryptamine receptor 2A (Homo sapiens) (P28223 whole entry, looked up): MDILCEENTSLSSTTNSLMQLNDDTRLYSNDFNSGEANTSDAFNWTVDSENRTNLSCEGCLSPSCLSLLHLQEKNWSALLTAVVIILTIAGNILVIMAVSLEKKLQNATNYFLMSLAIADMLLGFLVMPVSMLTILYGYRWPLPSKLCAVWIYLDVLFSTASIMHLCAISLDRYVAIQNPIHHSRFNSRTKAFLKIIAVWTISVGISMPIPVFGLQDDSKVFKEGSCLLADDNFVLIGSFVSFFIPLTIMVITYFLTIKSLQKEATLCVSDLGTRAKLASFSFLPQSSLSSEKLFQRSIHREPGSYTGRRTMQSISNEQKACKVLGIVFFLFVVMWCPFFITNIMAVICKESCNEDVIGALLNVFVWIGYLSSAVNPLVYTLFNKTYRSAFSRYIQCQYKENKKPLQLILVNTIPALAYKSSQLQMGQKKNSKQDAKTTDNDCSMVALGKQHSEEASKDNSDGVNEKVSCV
In short: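 Antagonist-mode intracellular calcium assay: DOI (4 nM) added after 5 min compound pre-incubation at room temperature to dye-loaded HTR2A-CHO cells. Fluorescence followed for 3 min, sampled every second.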

[11] = target: 5-hydroxytryptamine receptor 2A (Homo sapiens) (UniProt P28223); test: 5-hydroxytryptamine receptor 2A (HTR2A) small molecule agonists, cell-based qHTS assay (AID 1963587); note: nearly all actives have a fitted effect of over 30% in size
In short: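 CHO cells stably expressing human HTR2A, plated 18 h, loaded with calcium dye 1 h at 37 C. Agonist mode: compounds added and intracellular calcium fluorescence recorded kinetically for 2 min at 1 sec intervals.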

[12] = target: Muscarinic acetylcholine receptor M1 (Homo sapiens) (UniProt P11229); test: Cholinergic receptor muscarinic 1 (CHRM1) small molecule antagonists, cell-based qHTS assay (AID 1963588); note: nearly all actives have a fitted effect of over 40% in size; note: potency is the fitted concentration of half-maximal effect
Chain of Muscarinic acetylcholine receptor M1 (Homo sapiens) (P11229 whole entry, looked up): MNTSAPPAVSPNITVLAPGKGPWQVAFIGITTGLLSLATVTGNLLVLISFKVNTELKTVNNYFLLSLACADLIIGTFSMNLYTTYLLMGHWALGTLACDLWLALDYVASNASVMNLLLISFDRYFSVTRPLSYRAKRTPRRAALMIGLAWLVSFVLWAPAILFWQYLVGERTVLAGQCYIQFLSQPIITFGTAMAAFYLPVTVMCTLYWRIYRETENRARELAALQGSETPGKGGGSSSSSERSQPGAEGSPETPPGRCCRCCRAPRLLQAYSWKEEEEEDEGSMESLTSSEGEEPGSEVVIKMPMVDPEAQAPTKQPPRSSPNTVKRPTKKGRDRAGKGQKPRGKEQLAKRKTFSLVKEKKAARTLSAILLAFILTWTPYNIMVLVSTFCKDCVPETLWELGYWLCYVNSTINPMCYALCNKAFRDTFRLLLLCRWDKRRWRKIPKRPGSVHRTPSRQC
In short: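 CHRM1-CHO calcium-flux assay, antagonist mode. Cells were seeded 18 h, dye-loaded 1 h at 37 C and given compound for 5 min at RT, then acetylcholine was added at 50nM. FDSS fluorescence was read 3 min; 15 concentrations, three runs.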

[13] = target: Muscarinic acetylcholine receptor M1 (Homo sapiens) (UniProt P11229); test: Cholinergic receptor muscarinic 1 (CHRM1) small molecule agonists, cell-based qHTS assay (AID 1963589); note: nearly all actives have a fitted effect of over 35% in size
In short: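 CHO cells stably expressing human CHRM1 were loaded with calcium dye for 1 h at 37 C, then compound was added in agonist mode. Intracellular calcium fluorescence was followed kinetically at 1 s intervals. Fifteen concentrations were tested in three independent runs.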

[14] = cAMP Responsive Elements (CRE) small molecule agonists, cell-based qHTS assay (AID 1963590)
In short: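 CRE-bla HEK 293T cells, 2,000/well in DMEM with 10% dialyzed FBS and 25 mM HEPES, pre-incubated 18 h at 37 C, then exposed to compound 3 h at 37 C. Beta-lactamase reporter read with LiveBLAzer B/G FRET substrate after 2 h at room temperature.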

[15] = cAMP Responsive Elements (CRE) small molecule antagonists, cell-based qHTS assay (AID 1963591; active = well fitted inhibition curve with a large enough effect in the signal ratio in the repeat runs, not every such curve was filed as active; the % refers to the signal ratio)
In short: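 CRE-bla HEK293T cells plated 18 h, then given compound plus NKH477 at 0.25 uM final for 3 h at 37C. Beta-lactamase reporter read with LiveBLAzer B/G FRET substrate after 2 h at room temperature.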

[16] = p53 small molecule agonists, cell-based qHTS assay with human liver microsomes (AID 1963577);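 note: p53 response element beta-lactamase reporter cells with liver microsomes plus NADPH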
In short: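 With metabolic activation: human liver microsomes (0.5 mg/mL final) plus NADPH (0.5 mg/mL final) added alongside compounds to p53RE-bla cells; 16 h 37 C exposure; beta-lactamase read by LiveBLAzer fluorescence.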

[17] = target: Beta-2 adrenergic receptor (Homo sapiens) (UniProt P07550); test: Adrenergic beta2 receptor (ADRB2) small molecule antagonists, cell-based qHTS assay (AID 1963592); note: series mostly up to about 92 µM; nearly all actives have a fitted effect of over 50% in size
Chain of Beta-2 adrenergic receptor (Homo sapiens) (P07550 whole entry, looked up): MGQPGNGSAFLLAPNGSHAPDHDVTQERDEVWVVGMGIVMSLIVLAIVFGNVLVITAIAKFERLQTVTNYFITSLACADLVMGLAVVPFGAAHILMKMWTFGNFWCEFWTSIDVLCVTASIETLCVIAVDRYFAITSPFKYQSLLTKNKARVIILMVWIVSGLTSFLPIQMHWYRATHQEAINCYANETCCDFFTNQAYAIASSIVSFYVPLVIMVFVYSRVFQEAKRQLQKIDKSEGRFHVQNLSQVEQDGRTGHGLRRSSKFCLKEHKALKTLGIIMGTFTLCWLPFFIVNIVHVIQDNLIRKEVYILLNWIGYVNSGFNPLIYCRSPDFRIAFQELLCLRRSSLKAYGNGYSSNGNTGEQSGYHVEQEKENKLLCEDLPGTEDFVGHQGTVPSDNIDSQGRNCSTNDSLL
In short: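 Cells (CHO, stable ADRB2 overexpression) incubated 18-20hr at 37C; compounds added from DMSO; agonist mix (1nM isoproterenol, 100uM IBMX, 25uM Ro-20-1724) added; 0.5hr RT; d2-cAMP and anti-cAMP-cryptate added; 1hr RT; 665/615 nm read.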

[18] = target: Beta-2 adrenergic receptor (Homo sapiens) (UniProt P07550); test: Adrenergic beta2 receptor (ADRB2) small molecule agonists, cell-based qHTS assay (AID 1963593);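 note: CHO cells stably overexpressing human ADRB2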
In short: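 CHO cells stably over-expressing ADRB2 were plated overnight at 37C, then dosed with compounds plus a stimulation mix containing 100uM IBMX and 25uM Ro-20-1724 for 0.5hr at room temperature. cAMP was measured by HTRF competition, 1hr.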

[19] = target: D(2) dopamine receptor (Homo sapiens) (UniProt P14416); test: Dopamine D2 receptor (DRD2) small molecule agonists, cell-based qHTS assay (AID 1963594); note: nearly all actives have a fitted effect of over 35% in size
Chain of D(2) dopamine receptor (Homo sapiens) (P14416 whole entry, looked up): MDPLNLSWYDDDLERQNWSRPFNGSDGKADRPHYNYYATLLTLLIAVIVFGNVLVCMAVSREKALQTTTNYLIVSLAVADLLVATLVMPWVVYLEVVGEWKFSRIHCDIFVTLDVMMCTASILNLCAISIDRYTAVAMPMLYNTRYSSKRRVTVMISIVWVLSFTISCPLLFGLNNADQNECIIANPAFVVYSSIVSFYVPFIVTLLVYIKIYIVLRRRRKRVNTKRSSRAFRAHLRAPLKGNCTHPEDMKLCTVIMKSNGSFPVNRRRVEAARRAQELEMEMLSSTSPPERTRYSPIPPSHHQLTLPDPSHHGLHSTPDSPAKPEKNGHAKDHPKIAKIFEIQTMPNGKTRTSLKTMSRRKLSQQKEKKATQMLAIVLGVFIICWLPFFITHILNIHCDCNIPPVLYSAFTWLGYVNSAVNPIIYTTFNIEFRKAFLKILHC
In short: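 HEK293 cells stably expressing human DRD2, pre-treated with PDE inhibitor Ro20-1724 (0.1 mM final) and compound 10 min at room temperature, then stimulated with NKH477 (200nM […]) for 30 min. cAMP read by HTRF (665/620 nm).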

[20] = target: D(2) dopamine receptor (Homo sapiens) (UniProt P14416); test: Dopamine D2 receptor (DRD2) small molecule antagonists, cell-based qHTS assay (AID 1963595; active = well fitted inhibition curve with a large enough effect in the signal ratio in the repeat runs, with a control signal flat; the % refers to the signal ratio; note: potency is the fitted concentration of half-maximal effect)
In short: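 Antagonism was scored as restored cAMP in HEK293-DRD2 cells. These cells were stimulated with 200 nM NKH477 and 12 nM quinpirole for 30 min at room temperature, in the presence of 0.1 mM Ro20-1724.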
% is set by controls: 0 for no effect and ±100 for the full control effect.

CCCCS(=O)(=O)N[C@@H](Cc1ccc(OCCCCC2CCNCC2)cc1)C(=O)O
inactive: Potency [1] | Potency [2] | outcome [3] | outcome [4] | Potency [5] | Potency [6] | Potency [7] | Potency [8] | Potency [9] | Potency [10] | Potency [11] | Potency [12] | Potency [13] | Potency [14] | Potency [15]

Cc1cc(OI)c(C(C)C)cc1-c1cc(C(C)C)c(OI)cc1C
inactive: Potency [1] | Potency [2] | outcome [3] | outcome [4] | Potency [16] | Potency [7] | Potency [8] | Potency [9] | Potency [10] | Potency [11] | Potency [12] | Potency [13] | Potency [14] | Potency [15] | Potency [17] | Potency [18] | Potency [19] | Potency [20]

COc1ccc(OC)c(NC(=O)CC(C)=O)c1
inactive: Potency [1] | Potency [2] | outcome [3] | Potency [16] | Potency [5] | Potency [6] | Potency [7] | Potency [8] | Potency [9] | Potency [10] | Potency [11] | Potency [12] | Potency [13] | Potency [14] | Potency [17] | Potency [19] | Potency [20]

CCOC(=O)[C@H](CCc1ccccc1)N[C@H]1CS[C@H](c2cccs2)CN(CC(=O)O)C1=O
inactive: Potency [1] | Potency [2] | outcome [3] | outcome [4] | Potency [16] | Potency [6] | Potency [7] | Potency [8] | Potency [9] | Potency [10] | Potency [11] | Potency [12] | Potency [13] | Potency [14] | Potency [15] | Potency [17] | Potency [20]

C[N+]1(C)CCC(=C(c2ccccc2)c2ccccc2)CC1
active: Potency [12] 0.013 µM
inactive: Potency [1] | Potency [2] | outcome [3] | Potency [16] | Potency [5] | Potency [6] | Potency [7] | Potency [8] | Potency [9] | Potency [13] | Potency [14] | Potency [15] | Potency [17] | Potency [18] | Potency [19]

CCN(CC)CCNC(=O)COc1ccc(Cl)cc1
inactive: Potency [1] | Potency [2] | outcome [3] | outcome [4] | Potency [16] | Potency [6] | Potency [7] | Potency [8] | Potency [9] | Potency [11] | Potency [12] | Potency [14] | Potency [15] | Potency [18] | Potency [19] | Potency [20]

CCN1CCN(c2cc(-c3ccc(F)cc3)c3c(n2)CCCCCC3)CC1
active: Potency [12] 0.0317 µM | Potency [20] 0.0326 µM
inactive: activity change, negative = cytotoxicity [1] -1.5% [at 19 µM] | activation [3] 8.32% [at 15.8 µM] | activation [4] -0.133% [at 11.8 µM] | activation [16] -0.562% [at 13.5 µM] | activation [5] -1.02% [at 13.6 µM] | activity change, negative = cytotoxicity [6] 11.2% [at 13.5 µM] | activity change, negative = cytotoxicity [7] 0.85% [at 13.5 µM] | activity change, negative = cytotoxicity [8] 1.98% [at 13.5 µM] | activation [9] -0.331% [at 13.5 µM] | activation [11] -5.11% [at 15.9 µM] | activation [13] 2.2% [at 15.8 µM] | activation [14] 0.689% [at 19 µM] | activity change, negative = inhibition [15] 1.59% [at 18.9 µM] | activity change, negative = inhibition [17] -12.5% [at 19 µM]

CCc1cccc(CC)c1NC(=O)CN(CC(=O)O)CC(=O)O
inactive: Potency [1] | outcome [3] | outcome [4] | Potency [16] | Potency [5] | Potency [6] | Potency [7] | Potency [8] | Potency [9] | Potency [10] | Potency [11] | Potency [12] | Potency [13] | Potency [14] | Potency [15] | Potency [17] | Potency [20]
